Reference: PubChem BioAssay (NCI)
Compounds without any hit were thinned out: in the full panel of roughly 79,000, 15% have a hit. A number with no mark means an inactive call. Calls of active or inactive are those of the source. Rule as the data show it: active = growth inhibition above about 70%; inactive = the rest.

Columns and labels:
[1] = NCI Yeast Anticancer Drug Screen. Data for the rad50 strain (AID 155);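 also: 0% = growth of vehicle-only cultures of the same strain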; conditions: S. cerevisiae rad50 strain growth inhibition, active compounds read high
Outline: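 Vehicle-treated cultures provide the reference for the growth inhibition reported for compound-exposed, repair-deficient yeast.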

[2] = NCI Yeast Anticancer Drug Screen. Data for the mec2-1 strain (AID 157); conditions: S. cerevisiae mec2-1 strain, active compounds read high
Outline: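 mec2-1 yeast strain, carrying an alteration in DNA damage repair or cell cycle control, was exposed to compounds; growth inhibition was measured relative to vehicle-treated controls.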

[3] = NCI Yeast Anticancer Drug Screen. Data for the sgs1 mgt1 strain (AID 161);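 also: 0% = growth of cultures given vehicle only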; conditions: S. cerevisiae sgs1 mgt1 strain, active compounds read high
Outline: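 Compounds are added to genetically altered yeast, and growth is compared with cultures given vehicle alone to give percent inhibition.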

[4] = NCI Yeast Anticancer Drug Screen. Data for the cln2 rad14 strain (AID 165);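 also: 0% = growth equal to vehicle treated cultures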; conditions: S. cerevisiae cln2 rad14 strain, active compounds read high
Outline: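 Yeast carrying cln2 and rad14 alterations (cell cycle control and DNA damage repair) were exposed to compounds. Growth inhibition was measured against vehicle-treated controls.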

[5] = NCI Yeast Anticancer Drug Screen. Data for the bub3 strain (AID 167); conditions: S. cerevisiae bub3 mutant strain, active compounds read high
Outline: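 Mutant yeast screening strain plus compound; vehicle-treated cultures serve as the 0% inhibition reference.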

[6] = NCI Yeast Anticancer Drug Screen. Data for the mlh1 rad18 strain (AID 175); conditions: S. cerevisiae mlh1 rad18 strain growth inhibition, active compounds read high
Outline: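 Growth inhibition of the yeast strain was measured after compound exposure and expressed relative to vehicle-treated controls. The strain carries defined defects in DNA damage repair.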

[7] = at 5.0 µM (retest, dose inferred, filed as 0.5)
[8] = at 50.0 µM (retest, dose inferred, filed as 5.0)

Compound	growth inhibition [1, 7]	growth inhibition [1, 8]	growth inhibition ([1]; at 50.0 µM)	growth inhibition [2, 7]	growth inhibition [2, 8]	growth inhibition ([2]; at 50.0 µM)	growth inhibition [3, 7]	growth inhibition [3, 8]	growth inhibition ([3]; at 50.0 µM)	growth inhibition [4, 7]	growth inhibition [4, 8]	growth inhibition ([4]; at 50.0 µM)	growth inhibition [5, 7]	growth inhibition [5, 8]	growth inhibition ([5]; at 50.0 µM)	growth inhibition [6, 7]	growth inhibition [6, 8]	growth inhibition ([6]; at 50.0 µM)
CCCCN(C)C(=S)N/N=C(\C)c1ccccn1	56%	99% (active)	99.5% (active)	73% (active)	100% (active)	99.8% (active)	97% (active)	99% (active)	99.7% (active)	95% (active)	98% (active)	99.5% (active)	92% (active)	99% (active)	99.5% (active)	98% (active)	99% (active)	99.7% (active)
CC[n+]1c(/C=C/c2cc(C(=O)OC)n3c2sc2ccccc23)sc2ccccc21	43%	99% (active)	99% (active)	38%	99% (active)	99.2% (active)	3%	99% (active)	99.2% (active)	25%	99% (active)	98.4% (active)	49%	99% (active)	98.6% (active)	61%	99% (active)	98.8% (active)
O=Cc1cc(O)ccc1Br	33%	96% (active)	71.3% (active)	28%	96% (active)	76.8% (active)	37%	97% (active)	91.6% (active)	29%	58%	82.7% (active)	40%	99% (active)	89.3% (active)	32%	98% (active)	79.6% (active)
C[C@]12CC[C@H](O)C[C@@H]1CC[C@@H]1[C@@H]2C(=O)C[C@]2(C)C3=CC(=O)O[C@H]3C[C@@H]12	40%	97% (active)	98.2% (active)	27%	98% (active)	91% (active)	32%	98% (active)	94% (active)	-3%	94% (active)	57.6%	11%	97% (active)	92.6% (active)	34%	98% (active)	96.8% (active)
CC1CCN(CCC(=O)c2cccc(O)c2)CC1	4%	57%	48.5%	-5%	44%	36.3%	2%	48%	29.8%	-2%	26%	21.1%	-16%	39%	15.5%	10%	77% (active)	65.8%
c1cc(NC2CCCCC2)ccc1CN1CCOCC1	57%	90% (active)	55.3%	51%	73% (active)	70.5% (active)	80% (active)	88% (active)	70%	72% (active)	87% (active)	63.8%	80% (active)	78% (active)	68.2%	56%	82% (active)	79% (active)
CCCCN(CCCC)Cc1cc(Nc2c3ccc(Cl)cc3nc3ccc(OC)cc23)ccc1O	4%	91% (active)	79.2% (active)	10%	56%	86.7% (active)	-19%	95% (active)	75.4% (active)	-4%	23%	89.5% (active)	-3%	36%	58.4%	7%	79% (active)	98.1% (active)
COC(=O)c1c(C)cccc1C(=O)c1ccc(C)cc1C	-14%	-4%	2.4%	-10%	-3%	-0.1%	-4%	9%	10.6%	-38%	-7%	2.75%	-2%	-16%	5.05%	-11%	21%	23.4%
CCOC(=O)/C=C/c1ccc([N+](=O)[O-])o1	18%	91% (active)	73.2% (active)	3%	72% (active)	31.4%	21%	93% (active)	91.5% (active)	4%	58%	34.5%	11%	82% (active)	27.1%	28%	93% (active)	85.5% (active)
N[C@H](C(=O)O)[C@@H]1CC(Cl)=NO1	63%	97% (active)	83.7% (active)	98% (active)	96% (active)	89.8% (active)	59%	96% (active)	84.5% (active)	68%	96% (active)	85.2% (active)	68%	97% (active)	88.5% (active)	86% (active)	97% (active)	84.8% (active)
CCCCCCCCC(=O)NCCN(CCN)C(=O)CCCCCCCC	-82%	97% (active)	90.2% (active)	-43%	98% (active)	93.1% (active)	-33%	97% (active)	91.7% (active)	-24%	98% (active)	89.9% (active)	-47%	97% (active)	90.1% (active)	-68%	97% (active)	90% (active)
Cc1c(N)cccc1[N+](=O)[O-]	2%	8%	97.8% (active)	-6%	6%	98.6% (active)	-3%	-1%	97.4% (active)	-1%	7%	95.5% (active)	3%	15%	98.2% (active)	0%	2%	98.5% (active)
CN(C)C(=O)SC1=C(c2c(Cl)cccc2Cl)C(=O)c2ccccc21	41%	74% (active)	66.3%	32%	69%	74.5% (active)	53%	80% (active)	89.7% (active)	33%	61%	87.8% (active)	32%	71% (active)	85.9% (active)	82% (active)	93% (active)	82.8% (active)
O=C(NCCN1CCN2Cc3[nH]c4ccccc4c3CC2C1)c1ccc(Cl)cc1 (stereo not given)	9%	50%	51.6%	10%	40%	46.8%	1%	50%	61%	27%	72% (active)	55.6%	26%	53%	50.5%	8%	60%	53.5%
CC1=C(/C=C/C(C)=N/NC(N)=S)C(C)(C)CCC1	24%	87% (active)	84.5% (active)	5%	88% (active)	80.5% (active)	22%	88% (active)	65.8%	15%	85% (active)	76.9% (active)	16%	86% (active)	80.1% (active)	6%	89% (active)	85% (active)
Clc1ccc2oc(N3CCCCC3)nc2c1	4%	7%	98.8% (active)	-3%	-3%	99.2% (active)	2%	6%	99% (active)	2%	6%	98.2% (active)	8%	15%	99.2% (active)	4%	11%	98.7% (active)
CC(C)OC(=O)c1ccc(NCc2cc(O)ccc2O)cc1Cl	61%	99% (active)	89.8% (active)	41%	99% (active)	90.3% (active)	55%	99% (active)	91.6% (active)	63%	100% (active)	89.5% (active)	53%	100% (active)	88.9% (active)	49%	98% (active)	88% (active)
Clc1ccc(-c2cc(-c3cc(-c4ccc(Cl)c(Cl)c4)n[nH]3)[nH]n2)cc1Cl	-2%	68%	91% (active)	6%	43%	22.8%	0%	67%	65%	3%	60%	29.7%	-14%	89% (active)	22.8%	19%	89% (active)	65%
O=C1C=CC(=O)c2c(O)c(N3CCC[C@H]3CO)c(Cl)c(O)c21	20%	90% (active)	61.2%	14%	90% (active)	78.9% (active)	19%	95% (active)	23.9%	13%	51%	20%	25%	97% (active)	34.5%	31%	90% (active)	41.6%
OCCOCCO[P+]1(OCCOCCO)n2c3ccc2C(c2ccccc2)=C2C=CC(=N2)C(c2ccccc2)=c2ccc(n21)=C(c1ccccc1)C1=NC(=C3c2ccccc2)C=C1	99% (active)	98% (active)	91.3% (active)	100% (active)	99% (active)	92.2% (active)	99% (active)	98% (active)	92% (active)	97% (active)	99% (active)	91.4% (active)	100% (active)	99% (active)	89% (active)	97% (active)	98% (active)	85.8% (active)
